Hit rate of the full screen: of about 340,000 compounds, about 12,000 (3.5%) were called active. Not shown: some 18% with an inconclusive outcome. This is one part of a sample in which actives are shown more often than they occur. A number with no mark means an inactive call. Calls follow the shape of the dose curve; as a rule, active = well fitted inhibition curve with a large enough effect; inconclusive = small, poorly fitted or top-dose-only effect, or another doubt; inactive = no such curve, though single readings can be large or run the other way.
Assay: qHTS Assay for Inhibitors of Hepatitis C Virus (HCV)
Details: Huh7.5.1 HCVcc-Cre infection, luciferase reporter, 44 h; series mostly up to 41.8 µM; activity change, negative = inhibition: at the top concentration
Procedure, shortened: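 Whole-lifecycle infectious HCVcc-Cre system; cells 1,000/well, compound then virus (~0.5 moi) added 4 h after plating, 44 h culture. Luciferase read 15 sec following 15 min substrate incubation, room temp.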
% is scaled to controls: 0 for no effect and ±100 for the full control effect; potency is read from the fitted curve at half-maximal effect.

Compound | activity change, negative = inhibition | Potency
Cc1cccn2c(=O)nc(SCC(=O)NCc3ccccc3Cl)nc12 | 2.77% [at 8.37 µM] | 
Cn1nc(-c2ccccc2)c2cc([N+](=O)[O-])ccc21 |  | 12.6 µM (active)
COCC(C)n1c(SCC(=O)NC2CCCCC2C)nc2ccccc2c1=O (centres undefined) | 9.44% | 
CCCNS(=O)(=O)c1ccc(CCC(=O)N2CCCC2)cc1 | -7.28% | 
O=C(CCC(=O)c1ccccc1)NCc1cccc(C(F)(F)F)c1 | -0.719% | 
CCN(CC)S(=O)(=O)c1ccc(OC)c(NC(=O)CCc2c(C)noc2C)c1 | -29.5% | 
CC(C)(Oc1ccc(Cl)cc1)C(=O)OCC(=O)NCCc1ccc(S(N)(=O)=O)cc1 | 38.5% | 
O=C(Nn1c(-c2ccccc2)nc2ccccc2c1=O)c1ccc([N+](=O)[O-])cc1 | 0.828% | 
O=C1CC(c2ccccc2)C(=O)N2C(=O)CC(c3ccccc3)C(=O)N12 (centres undefined) | 17.1% | 
CCc1cccc(CC)c1NC(=S)NCc1ccc2[nH]c(C)cc2c1 |  | 14.1 µM (active)
COc1ccccc1C(=O)NCCC(=O)NCC(c1ccco1)N1CCCCC1 (centres undefined) | 32.7% | 
N#C/C(=C1\CCCN1)c1nc(-c2ccccc2)cs1 |  | 6.31 µM (active)
Cc1ncoc1C(=O)NCCC(c1ccccc1)c1ccccc1 | -13.5% | 
S=C(Nc1cccc(Cl)c1)Nc1ccc2cn[nH]c2c1 | 12.4% | 
Cc1ccc(S(=O)(=O)N(Cc2cccc([N+](=O)[O-])c2)C(=O)N2CCN(C)CC2)cc1 | 0.369% | 
CC(=O)Nc1ccc(S(=O)(=O)Oc2ccc(Br)cc2C(=S)N2CCOCC2)cc1 | -17.6% | 
O=C(/C=C/c1ccccc1)c1ccoc1 | 3.26% | 
COc1cc(OC)cc(C(=O)NNC(=O)CCOc2ccccc2OC)c1 | 13.4% | 
COc1cc(OC)nc(S(C)(=O)=O)n1 | 5.26% | 
CC(NC(=O)COC(=O)Cn1cc(C(F)(F)F)ccc1=O)c1ccccc1 (centres undefined) | 15.9% | 
Cc1ccc(CSc2ccc(S(=O)(=O)N3CCCCC3)cn2)cc1 | -5.06% | 
O=C(Cn1cnc2c(OCc3ccccc3)ncnc21)NCCCn1ccnc1 | 5.21% | 
Cc1ccc(C)c(-c2nnc(NC(=O)CS(=O)(=O)c3ccccc3)o2)c1 | 10% | 
COCC(=O)N1CCc2ccc(NC(=O)c3ccccc3Cl)cc2C1 | -11.9% | 
CCC(C)n1c(-c2cc(OC)c(OC)c(OC)c2)nc2nc3ccccc3nc21 (centres undefined) |  | 15.8 µM (active)

Compound | activity change, negative = inhibition | Potency
CCOc1ccc2nc(NC(=O)CSc3nc4c(c(=O)n(C)c(=O)n4C)n3CC)sc2c1 |  | 3.98 µM (active)
O=C(CNCc1cccs1)Nc1cc(S(=O)(=O)N2CCCC2)ccc1Cl |  | 10 µM (active)
COC(=O)c1c(NC(=O)CSc2nncs2)sc2c1CCCCC2 |  | 7.08 µM (active)
O=C(Nc1ccc(N2CCN(C(=O)c3ccccc3)CC2)c(Cl)c1)c1ncn[nH]1 | -21.7% | 
O=C(NC(=S)Nc1ccc(Br)cc1F)C1CCCCC1 | 18.5% | 
O=C(NCCc1ccc(F)cc1)c1n[nH]c2ccccc12 | -2.17% | 
COc1ccc(-c2csc(NC(=O)COC(=O)c3ccc(Br)o3)n2)cc1 | 0.372% | 
COc1ccc(Cl)cc1NC(=O)CN(C)C(=O)c1ccc2n[nH]nc2c1 | -1.24% | 
O=C(CN1C(=O)NC2(CCCC2)C1=O)Nc1cc(C(F)(F)F)ccc1N1CCOCC1 | 16.6% | 
O=C(CSc1nc(-c2ccco2)cc(C(F)(F)F)n1)N1CCc2ccccc2C1 |  | 11.2 µM (active)
CC(C)(C)NS(=O)(=O)NC(=O)C1=C(N2CCCC2)COC1=O | 0.465% | 
Cc1nn(Cc2ccccc2)c(C)c1C(=O)N1CCN(CC(=O)Nc2ccccc2Cl)CC1 | -5.14% | 
CCN1C(=O)[C@H]2[C@@H](c3ccc(C)cc3)N3C(=O)N(c4cccc(Br)c4)C(=O)[C@@]3(CC)[C@H]2C1=O | -6.7% | 
Cc1noc(C)c1C(=O)OC(C)C(=O)Nc1ccc2c(c1)OCO2 (centres undefined) | 7.1% | 
Cc1cc(NC(=O)COc2ccccc2C#N)no1 | 10.6% | 
O=C(C(c1ccccc1)c1ccccc1)N1CCN(CC(O)COc2ccccc2)CC1 (centres undefined) | -27.7% | 
N=C1C(c2nc3ccccc3[nH]2)=C(O)CN1NC(=O)c1c[nH]c2ccccc12 | 6.25% | 
COc1ccc(CCC(=O)N2CCN(S(=O)(=O)c3ccc(OC)cc3)CC2)cc1 | -8.57% | 
Cc1nc(N)nc(Cl)c1CCC1OCCO1 | 4.05% | 
COc1ccc(C2CC(c3cccs3)=Nc3ccccc3S2)cc1OC (centres undefined) |  | 11.2 µM (active)
Cc1sc2nc(CSCC(=O)NC3CCCCC3)[nH]c(=O)c2c1C | 6.44% | 
CCOC(=O)CC1(NC(=O)c2cc(COc3cncc(Cl)c3)on2)CCCCC1 |  | 10 µM (active)
O=C1c2ccccc2C(=O)C1c1ccccc1F | -1.17% | 
COc1ccc2c(CC(=O)NNC(=O)c3ccccc3F)coc2c1 | 6.42% | 

From PubChem BioAssay AID651820 (National Center for Advancing Translational Sciences (NCATS), 2012)
